Experiment [1] addresses T1, Serine/threonine-protein kinase D2 (Homo sapiens) (UniProt Q9BZL6).
T1 sequence (whole entry): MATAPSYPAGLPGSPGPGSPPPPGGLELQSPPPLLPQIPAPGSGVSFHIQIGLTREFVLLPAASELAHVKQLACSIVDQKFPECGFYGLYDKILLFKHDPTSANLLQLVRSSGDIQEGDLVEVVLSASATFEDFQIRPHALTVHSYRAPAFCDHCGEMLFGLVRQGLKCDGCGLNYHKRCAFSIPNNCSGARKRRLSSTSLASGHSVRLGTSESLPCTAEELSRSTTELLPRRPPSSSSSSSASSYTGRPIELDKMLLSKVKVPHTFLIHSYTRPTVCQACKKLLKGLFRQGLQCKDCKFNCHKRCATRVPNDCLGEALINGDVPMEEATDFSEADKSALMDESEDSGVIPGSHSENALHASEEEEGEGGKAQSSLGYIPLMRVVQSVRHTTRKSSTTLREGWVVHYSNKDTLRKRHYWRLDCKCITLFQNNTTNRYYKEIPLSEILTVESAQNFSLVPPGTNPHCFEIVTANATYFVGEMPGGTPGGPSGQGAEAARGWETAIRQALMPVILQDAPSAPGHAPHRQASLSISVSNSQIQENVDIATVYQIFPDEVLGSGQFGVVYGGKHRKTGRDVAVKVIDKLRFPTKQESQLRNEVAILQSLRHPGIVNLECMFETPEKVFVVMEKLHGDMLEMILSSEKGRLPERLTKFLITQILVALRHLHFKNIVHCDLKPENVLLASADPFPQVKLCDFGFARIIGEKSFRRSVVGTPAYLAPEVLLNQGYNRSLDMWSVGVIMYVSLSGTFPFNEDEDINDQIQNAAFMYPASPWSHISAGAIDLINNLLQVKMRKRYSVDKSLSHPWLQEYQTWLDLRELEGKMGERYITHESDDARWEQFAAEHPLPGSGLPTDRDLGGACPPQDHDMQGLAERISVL
The note with it: at 1 µM.

The target of experiment [2] is T2, Serine/threonine-protein kinase D3 (Homo sapiens) (UniProt O94806).
T2 sequence (whole entry): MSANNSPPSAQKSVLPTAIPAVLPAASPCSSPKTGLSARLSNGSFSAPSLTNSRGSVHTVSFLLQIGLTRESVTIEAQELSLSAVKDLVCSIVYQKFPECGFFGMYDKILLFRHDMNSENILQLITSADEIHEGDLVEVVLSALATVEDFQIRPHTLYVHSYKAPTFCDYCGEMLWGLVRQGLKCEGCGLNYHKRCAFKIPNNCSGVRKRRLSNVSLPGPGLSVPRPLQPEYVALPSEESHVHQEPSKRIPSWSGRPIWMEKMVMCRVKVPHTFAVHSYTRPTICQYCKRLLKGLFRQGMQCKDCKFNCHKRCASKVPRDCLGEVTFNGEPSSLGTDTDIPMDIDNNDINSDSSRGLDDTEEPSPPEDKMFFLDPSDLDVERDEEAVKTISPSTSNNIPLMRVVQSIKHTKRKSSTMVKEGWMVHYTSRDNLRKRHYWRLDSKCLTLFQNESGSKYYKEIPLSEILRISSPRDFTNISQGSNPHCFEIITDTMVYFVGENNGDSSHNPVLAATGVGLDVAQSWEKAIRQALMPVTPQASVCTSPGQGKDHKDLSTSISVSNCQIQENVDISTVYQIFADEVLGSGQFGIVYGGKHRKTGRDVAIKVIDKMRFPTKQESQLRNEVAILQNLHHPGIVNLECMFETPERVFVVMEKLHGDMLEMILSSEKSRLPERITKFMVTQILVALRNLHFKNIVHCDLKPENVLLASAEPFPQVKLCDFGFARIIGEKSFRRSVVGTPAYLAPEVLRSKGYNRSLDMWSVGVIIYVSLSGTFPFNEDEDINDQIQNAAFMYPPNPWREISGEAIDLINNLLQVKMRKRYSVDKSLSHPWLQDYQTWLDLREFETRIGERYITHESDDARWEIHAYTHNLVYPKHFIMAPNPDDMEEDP
The note with it: at 0.1 µM.

Experiment [3] has as its target T2, Serine/threonine-protein kinase D3 (Homo sapiens). The note with it: at 1 µM.
Experiment [4] has as its target T3, cGMP-dependent protein kinase 1 (Homo sapiens) (UniProt Q13976).
T3 sequence (whole entry): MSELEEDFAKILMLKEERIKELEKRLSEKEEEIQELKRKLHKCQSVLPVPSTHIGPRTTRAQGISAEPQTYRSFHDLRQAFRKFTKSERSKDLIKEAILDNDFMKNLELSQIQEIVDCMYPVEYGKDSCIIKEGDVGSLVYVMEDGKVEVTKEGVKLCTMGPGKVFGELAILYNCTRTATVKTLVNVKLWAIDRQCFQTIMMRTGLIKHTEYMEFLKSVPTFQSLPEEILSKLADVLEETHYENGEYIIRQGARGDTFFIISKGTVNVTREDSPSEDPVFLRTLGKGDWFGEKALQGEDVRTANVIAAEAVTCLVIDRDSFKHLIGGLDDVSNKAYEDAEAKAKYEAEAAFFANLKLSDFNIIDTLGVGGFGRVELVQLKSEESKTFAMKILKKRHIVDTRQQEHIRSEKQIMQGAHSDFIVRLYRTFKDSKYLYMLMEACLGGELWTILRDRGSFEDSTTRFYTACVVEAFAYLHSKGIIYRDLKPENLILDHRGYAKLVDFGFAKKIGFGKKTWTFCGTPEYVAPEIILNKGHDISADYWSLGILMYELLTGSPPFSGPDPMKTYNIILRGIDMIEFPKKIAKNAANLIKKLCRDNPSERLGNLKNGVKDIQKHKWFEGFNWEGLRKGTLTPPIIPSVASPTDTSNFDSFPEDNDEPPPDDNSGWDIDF
To be noted: at 0.1 µM.

Experiment [5] concerns the target T3, cGMP-dependent protein kinase 1 (Homo sapiens). The note with it: at 1 µM.
Experiment [6] deals with T4, cGMP-dependent protein kinase 2 (Homo sapiens) (UniProt Q13237).
T4 sequence (whole entry): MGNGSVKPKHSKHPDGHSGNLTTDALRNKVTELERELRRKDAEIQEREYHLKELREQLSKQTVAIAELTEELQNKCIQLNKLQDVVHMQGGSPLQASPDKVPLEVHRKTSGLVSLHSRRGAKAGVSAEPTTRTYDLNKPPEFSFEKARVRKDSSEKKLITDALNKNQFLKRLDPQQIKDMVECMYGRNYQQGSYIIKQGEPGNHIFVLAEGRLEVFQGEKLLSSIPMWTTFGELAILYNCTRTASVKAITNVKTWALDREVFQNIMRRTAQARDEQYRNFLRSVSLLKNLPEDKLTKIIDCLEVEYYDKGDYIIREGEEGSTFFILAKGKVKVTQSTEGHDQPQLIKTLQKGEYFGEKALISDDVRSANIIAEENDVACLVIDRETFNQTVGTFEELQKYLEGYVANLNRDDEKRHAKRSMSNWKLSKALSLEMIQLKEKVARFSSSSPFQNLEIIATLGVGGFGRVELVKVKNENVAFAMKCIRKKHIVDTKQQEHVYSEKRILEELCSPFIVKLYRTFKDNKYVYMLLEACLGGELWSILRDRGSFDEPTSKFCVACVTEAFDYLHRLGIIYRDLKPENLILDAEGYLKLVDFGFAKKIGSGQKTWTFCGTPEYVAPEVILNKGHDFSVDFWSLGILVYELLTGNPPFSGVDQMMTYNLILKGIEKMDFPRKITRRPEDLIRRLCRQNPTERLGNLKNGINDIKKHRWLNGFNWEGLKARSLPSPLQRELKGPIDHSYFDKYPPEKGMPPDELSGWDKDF
The note with it: at 0.1 µM.

In experiment [7] the target is T4, cGMP-dependent protein kinase 2 (Homo sapiens). The note with it: at 1 µM.
The target in experiment [8] is T5, cAMP-dependent protein kinase catalytic subunit PRKX (Homo sapiens) (UniProt P51817).
T5 sequence (whole entry): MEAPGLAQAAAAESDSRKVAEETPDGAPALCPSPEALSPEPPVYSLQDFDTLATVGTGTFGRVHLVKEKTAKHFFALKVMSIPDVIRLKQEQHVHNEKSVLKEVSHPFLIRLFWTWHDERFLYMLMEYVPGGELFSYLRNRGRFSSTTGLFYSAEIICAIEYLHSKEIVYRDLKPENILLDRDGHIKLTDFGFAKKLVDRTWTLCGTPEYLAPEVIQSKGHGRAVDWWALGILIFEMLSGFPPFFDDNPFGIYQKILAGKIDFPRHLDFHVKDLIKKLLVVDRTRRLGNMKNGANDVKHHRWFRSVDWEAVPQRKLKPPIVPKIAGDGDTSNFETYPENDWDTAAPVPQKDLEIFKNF
The note with it: at 0.1 µM.

Experiment [9] has as its target T5, cAMP-dependent protein kinase catalytic subunit PRKX (Homo sapiens). The note with it: at 1 µM.
Experiment [10] addresses Rho-associated protein kinase 1 (Homo sapiens) (UniProt Q13464). To be noted: at 0.1 µM.
Experiment [11] has the same target. The note with it: at 1 µM.
In experiment [12] the target is Rho-associated protein kinase 2 (Homo sapiens) (UniProt O75116). The note with it: at 0.1 µM.
Experiment [13] shares this target. To be noted: at 1 µM.
For experiment [14], the target named is Ribosomal protein S6 kinase alpha-1 (Homo sapiens) (UniProt Q15418). The note with it: at 0.1 µM.
Experiment [15] has the same target. To be noted: at 1 µM.
In experiment [16] the target is Ribosomal protein S6 kinase alpha-3 (Homo sapiens) (UniProt P51812). To be noted: at 0.1 µM.
Experiment [17] has the same target. To be noted: at 1 µM.
The target in experiment [18] is Ribosomal protein S6 kinase alpha-2 (Homo sapiens) (UniProt Q15349). The note with it: at 0.1 µM.
Experiment [19] shares this target. The note with it: at 1 µM.
Experiment [20] deals with Ribosomal protein S6 kinase alpha-6 (Homo sapiens) (UniProt Q9UK32). To be noted: at 0.1 µM.

Drawing on ChEMBL document CHEMBL1961873, “Compounds: GSK PKIS; Assays: Nanosyn kinase panel” (2012), this text covers inhibition for 4 molecules.

Each structure is given as a SMILES string.

Ribosomal protein S6 kinase alpha-6 (Homo sapiens), sequence (Q9UK32 whole entry): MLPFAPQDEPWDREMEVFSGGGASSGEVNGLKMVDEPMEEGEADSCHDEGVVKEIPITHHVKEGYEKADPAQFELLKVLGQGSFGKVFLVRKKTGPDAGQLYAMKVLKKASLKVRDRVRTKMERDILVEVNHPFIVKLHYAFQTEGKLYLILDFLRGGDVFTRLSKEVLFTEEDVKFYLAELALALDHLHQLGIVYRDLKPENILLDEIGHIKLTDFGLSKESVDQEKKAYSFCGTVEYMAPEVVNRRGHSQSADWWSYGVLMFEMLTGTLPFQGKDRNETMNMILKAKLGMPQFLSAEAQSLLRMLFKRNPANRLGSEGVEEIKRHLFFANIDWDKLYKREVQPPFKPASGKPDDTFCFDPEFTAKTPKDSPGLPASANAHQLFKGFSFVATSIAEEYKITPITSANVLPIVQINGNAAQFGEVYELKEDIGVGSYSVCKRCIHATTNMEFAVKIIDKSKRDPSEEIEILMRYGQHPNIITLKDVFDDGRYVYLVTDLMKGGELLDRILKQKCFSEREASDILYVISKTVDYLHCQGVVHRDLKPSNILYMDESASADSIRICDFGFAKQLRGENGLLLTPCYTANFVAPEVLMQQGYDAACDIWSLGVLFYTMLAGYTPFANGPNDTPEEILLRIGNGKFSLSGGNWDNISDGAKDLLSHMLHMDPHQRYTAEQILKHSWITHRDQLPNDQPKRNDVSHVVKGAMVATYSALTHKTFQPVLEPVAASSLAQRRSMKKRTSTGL
Ribosomal protein S6 kinase alpha-3 (Homo sapiens), sequence (P51812 whole entry): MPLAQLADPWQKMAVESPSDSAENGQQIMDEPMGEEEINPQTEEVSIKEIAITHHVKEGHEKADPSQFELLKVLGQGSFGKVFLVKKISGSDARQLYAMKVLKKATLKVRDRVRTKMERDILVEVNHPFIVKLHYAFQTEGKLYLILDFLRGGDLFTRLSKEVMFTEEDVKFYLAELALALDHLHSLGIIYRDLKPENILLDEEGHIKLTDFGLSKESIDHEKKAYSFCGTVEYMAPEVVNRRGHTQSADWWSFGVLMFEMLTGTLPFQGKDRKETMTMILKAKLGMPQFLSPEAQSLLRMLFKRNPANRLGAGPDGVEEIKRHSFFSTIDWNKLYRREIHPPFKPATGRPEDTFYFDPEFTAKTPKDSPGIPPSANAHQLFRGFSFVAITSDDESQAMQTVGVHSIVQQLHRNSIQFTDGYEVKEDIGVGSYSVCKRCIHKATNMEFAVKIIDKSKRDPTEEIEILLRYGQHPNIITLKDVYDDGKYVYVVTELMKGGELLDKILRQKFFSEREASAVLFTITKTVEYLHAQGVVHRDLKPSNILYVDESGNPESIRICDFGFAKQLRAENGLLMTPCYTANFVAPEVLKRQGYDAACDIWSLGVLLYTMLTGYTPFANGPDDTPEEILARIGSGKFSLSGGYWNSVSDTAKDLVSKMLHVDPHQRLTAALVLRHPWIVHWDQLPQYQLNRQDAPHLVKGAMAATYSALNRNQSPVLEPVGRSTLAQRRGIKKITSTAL
Ribosomal protein S6 kinase alpha-2 (Homo sapiens), sequence (Q15349 whole entry): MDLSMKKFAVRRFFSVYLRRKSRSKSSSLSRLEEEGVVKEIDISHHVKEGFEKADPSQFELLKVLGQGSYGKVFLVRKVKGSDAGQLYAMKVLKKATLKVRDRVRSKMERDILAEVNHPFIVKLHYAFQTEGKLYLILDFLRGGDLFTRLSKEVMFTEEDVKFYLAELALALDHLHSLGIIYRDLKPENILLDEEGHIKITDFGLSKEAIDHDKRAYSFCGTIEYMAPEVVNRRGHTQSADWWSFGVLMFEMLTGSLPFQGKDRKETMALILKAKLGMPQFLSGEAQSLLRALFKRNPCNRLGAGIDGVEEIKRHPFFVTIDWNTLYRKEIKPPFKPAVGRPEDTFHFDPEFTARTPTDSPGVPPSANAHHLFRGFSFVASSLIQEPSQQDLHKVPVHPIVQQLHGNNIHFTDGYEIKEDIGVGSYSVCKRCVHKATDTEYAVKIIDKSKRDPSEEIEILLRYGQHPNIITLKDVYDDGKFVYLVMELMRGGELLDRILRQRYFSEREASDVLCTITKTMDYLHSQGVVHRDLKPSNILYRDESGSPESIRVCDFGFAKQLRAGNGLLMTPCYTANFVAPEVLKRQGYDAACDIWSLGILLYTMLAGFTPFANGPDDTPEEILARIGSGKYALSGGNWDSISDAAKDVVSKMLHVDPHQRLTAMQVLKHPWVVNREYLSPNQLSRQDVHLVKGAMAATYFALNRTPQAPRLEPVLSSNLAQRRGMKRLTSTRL
Ribosomal protein S6 kinase alpha-1 (Homo sapiens), sequence (Q15418 whole entry): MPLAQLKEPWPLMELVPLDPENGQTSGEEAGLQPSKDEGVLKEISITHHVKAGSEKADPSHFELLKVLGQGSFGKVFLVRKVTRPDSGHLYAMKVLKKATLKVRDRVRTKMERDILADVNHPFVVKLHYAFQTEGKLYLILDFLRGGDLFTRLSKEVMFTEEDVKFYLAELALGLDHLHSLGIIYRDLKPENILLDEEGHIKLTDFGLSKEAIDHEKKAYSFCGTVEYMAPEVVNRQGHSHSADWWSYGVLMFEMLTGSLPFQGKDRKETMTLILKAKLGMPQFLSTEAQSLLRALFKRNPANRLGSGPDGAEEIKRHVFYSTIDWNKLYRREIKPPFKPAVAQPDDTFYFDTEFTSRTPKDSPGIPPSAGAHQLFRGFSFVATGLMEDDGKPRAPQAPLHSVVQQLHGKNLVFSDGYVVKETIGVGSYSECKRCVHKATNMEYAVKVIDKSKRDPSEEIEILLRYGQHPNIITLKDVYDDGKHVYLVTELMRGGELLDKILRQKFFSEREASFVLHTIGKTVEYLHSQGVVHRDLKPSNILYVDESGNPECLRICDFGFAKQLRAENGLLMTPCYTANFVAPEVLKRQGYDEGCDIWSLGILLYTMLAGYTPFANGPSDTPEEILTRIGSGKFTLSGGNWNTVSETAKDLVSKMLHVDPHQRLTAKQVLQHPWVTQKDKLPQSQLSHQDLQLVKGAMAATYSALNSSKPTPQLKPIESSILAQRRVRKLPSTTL
Rho-associated protein kinase 1 (Homo sapiens), sequence (Q13464 2-1354 limits assumed): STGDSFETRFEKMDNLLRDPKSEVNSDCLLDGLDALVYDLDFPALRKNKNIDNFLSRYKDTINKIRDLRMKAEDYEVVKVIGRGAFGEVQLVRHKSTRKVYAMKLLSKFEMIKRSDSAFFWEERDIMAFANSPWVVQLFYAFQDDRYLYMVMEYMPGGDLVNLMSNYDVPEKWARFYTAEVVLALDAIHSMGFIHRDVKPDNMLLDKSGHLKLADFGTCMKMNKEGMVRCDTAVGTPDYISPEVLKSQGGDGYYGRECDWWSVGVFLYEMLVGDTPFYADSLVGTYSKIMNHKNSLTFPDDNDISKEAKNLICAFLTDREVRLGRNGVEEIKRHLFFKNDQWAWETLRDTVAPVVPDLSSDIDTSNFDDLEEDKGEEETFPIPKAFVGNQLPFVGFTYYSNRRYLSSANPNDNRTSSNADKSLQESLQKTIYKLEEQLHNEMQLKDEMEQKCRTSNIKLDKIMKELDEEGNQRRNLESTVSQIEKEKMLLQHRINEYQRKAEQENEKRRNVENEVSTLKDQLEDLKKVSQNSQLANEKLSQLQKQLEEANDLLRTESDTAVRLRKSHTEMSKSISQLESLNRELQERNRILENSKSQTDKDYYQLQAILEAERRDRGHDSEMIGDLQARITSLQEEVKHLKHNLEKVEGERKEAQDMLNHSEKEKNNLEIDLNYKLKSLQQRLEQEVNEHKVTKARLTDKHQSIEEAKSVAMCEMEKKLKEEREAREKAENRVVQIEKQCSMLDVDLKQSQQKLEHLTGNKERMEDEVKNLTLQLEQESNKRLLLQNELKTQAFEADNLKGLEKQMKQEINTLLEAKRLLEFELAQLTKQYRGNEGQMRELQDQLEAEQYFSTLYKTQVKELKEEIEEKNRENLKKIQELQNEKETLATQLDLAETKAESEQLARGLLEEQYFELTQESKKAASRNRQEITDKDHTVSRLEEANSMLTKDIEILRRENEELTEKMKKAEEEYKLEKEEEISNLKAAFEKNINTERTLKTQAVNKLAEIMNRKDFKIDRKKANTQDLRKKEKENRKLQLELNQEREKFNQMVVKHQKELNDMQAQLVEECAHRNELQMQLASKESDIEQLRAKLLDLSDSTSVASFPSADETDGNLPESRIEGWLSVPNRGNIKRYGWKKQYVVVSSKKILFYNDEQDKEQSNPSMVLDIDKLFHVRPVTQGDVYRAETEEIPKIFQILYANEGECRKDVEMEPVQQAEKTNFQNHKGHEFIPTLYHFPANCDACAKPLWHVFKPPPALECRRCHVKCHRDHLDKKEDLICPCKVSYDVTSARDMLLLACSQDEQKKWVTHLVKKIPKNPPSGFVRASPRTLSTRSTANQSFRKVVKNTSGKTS

With `NS(=O)(=O)c1cccc(-c2ccc3c(NC(=O)C4CC4)n[nH]c3c2)c1`, the inhibition (commonly the drop in the measured response relative to a control, in per cent) in [1] is -0.76%; in experiment [2], -0.43%; in experiment [3], 0.3%; in experiment [4], 0.48%; in [5] it was 0.57%; in experiment [6] it was 0.6%. In addition, the inhibition in experiment [7] is 1.3%; in experiment [8], 0.01%; in experiment [9], 1.02%; in experiment [10], 1.29%; in experiment [11], 1.53%; in experiment [12], 0.53%. The inhibition in [13] was 2.48%; in [14], 0.46%; in experiment [15], 3.07%; in experiment [16], 0.8%; in experiment [17], 2.45%; in experiment [18], -0.89%. For the same molecule, the inhibition is 0.27% in [19] and -0.55% in experiment [20].
With `Cn1cc(C=C2C(=O)Nc3cccnc32)c2ccccc21`, the inhibition in [1] came to 9.92%; in [2], 3.79%; in [3], 10.3%; in experiment [4], 1.8%; in [5], 3.04%; in experiment [6], 1.83%. Moreover, the inhibition in experiment [7] was determined as 3.03%; in experiment [8] it was 0.64%; in experiment [9], 0.1%; in [10], 1.45%; in experiment [11] it was 5.28%; in experiment [12], 2.47%. The inhibition in experiment [13] was determined as 8.3%; in experiment [14], 0.08%; in [15], 5.16%; in experiment [18], 1.73%; in [19], 7.9%; in experiment [20], 2.64%.
On to `CC1=C(C(=O)Nc2ccc3[nH]ncc3c2)C(c2ccc3ccccc3c2)CC(=O)N1` (stereo unspecified), for which the inhibition amounted to 6.67% in experiment [1]; 3.48% in experiment [2]; 8.7% in experiment [3]; 12.8% in experiment [4]; 53.3% in experiment [5]; 12.6% in experiment [6]. Besides, the inhibition in experiment [7] was 53.3%; in [8], 33.7%; in experiment [9], 75.3%; in experiment [12] it was 77%; in experiment [13], 84.2%; in experiment [14], 3.94%. The inhibition in experiment [15] worked out at 26.4%; in experiment [16] it was 2.4%; in experiment [17], 21.3%; in experiment [18] it was 2.26%; in experiment [19], 13.7%; in experiment [20], 1.04%.
For `Cc1nnc(-c2ccc(C)c(-c3ccc(C(=O)Nc4cccc(C#N)c4)cc3)c2)o1`, the inhibition in [1] stood at 3.13%; in experiment [2], 2.37%; in experiment [3] it was 3.16%; in experiment [4], 0.21%; in experiment [5] it was 2.16%; in [6], 1.21%. The inhibition in [7] was 3.35%; in [8], 0.63%; in experiment [9], 1.68%; in experiment [10] it was -0.21%; in experiment [11], 0.62%; in experiment [12], -0.03%. Besides, the inhibition in [13] is 3.81%; in experiment [14] it was 1.66%; in experiment [15], 3.77%; in experiment [16], 1.23%; in experiment [17], 2.97%; in [18], 0.46%. In addition, the results for the inhibition in [19] and in [20] were 2.89% and 0%, respectively.
